Reference: PubChem BioAssay (NCI)
This is part of a sample that, as a whole, favours compounds with a hit. Of some 83,000 tested, about 20% had one in any assay.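 Growth was measured after 48 h exposure to one concentration of compound in 96-well plates. Values under 10 count as active.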 A number with no mark means an inactive call. Activity calls are given as the source filed them.

Experiments:
Assay in all cases: NCI-60 one-dose screen, 48 h (100 = growth as untreated, 0 = no growth, -100 = all killed)
Details in all cases: 10 µM unless noted
NCI-H23 lung = tested on: NCI-H23 lung
NCI-H226 lung = tested on: NCI-H226 lung
NCI-H322M lung = tested on: NCI-H322M lung
HOP-62 NSCLC = tested on: HOP-62 NSCLC
HOP-92 NSCLC = tested on: HOP-92 NSCLC
NCI-H522 lung = tested on: NCI-H522 lung
A549/ATCC NSCLC = tested on: A549/ATCC NSCLC
786-0 renal = tested on: 786-0 renal
COLO 205 colon = tested on: COLO 205 colon
NCI-H460 lung = tested on: NCI-H460 lung

SMILES	growth (NCI-H23 lung) [%]	growth (NCI-H226 lung) [%]	growth (NCI-H322M lung) [%]	growth (HOP-62 NSCLC) [%]	growth (HOP-92 NSCLC)	growth (NCI-H522 lung)	growth (A549/ATCC NSCLC) [%]	growth (786-0 renal)	growth (COLO 205 colon)	growth (NCI-H460 lung) [%]
O=C(N=c1oc2ccccc2cc1-c1cc2ccccc2[nH]1)Nc1ccc(Cl)cc1	86.2	95.9	87.8	83.3	95.1%	88.4%	96.1	94.6%	122%	
Cc1c(C(=O)NCCN2CCOCC2)cn2ncnc(Oc3ccc(NC(=O)Nc4ccc(Cl)c(C(F)(F)F)c4)cc3)c12	13.9	34.2	73.8	20.5	7.32% (active)	5.61% (active)	13.4	12.3%	-25.4% (active)	
CCc1nnc(NC(=O)c2nnn(-c3ccccc3)c2-c2ccco2)s1	91.7	90.9	94.2	92.9	91.3%	90.9%	96.9	105%	109%	
CNCCCC12CCC(c3ccccc31)c1ccccc12	92.1	107	92	82.9	48.5%	88.8%	90.1	65.7%	7.78% (active)	
C/C=C(\C)C(=O)N[C@H]1[C@@H](OC(C)=O)C[C@]2(C)C3CC[C@@]4(C)C(CC[C@@H]4C(C)N(C)C)C3CCC2[C@H]1O (stereo partly drawn)	74.4	101	67.7	91.9	71%	99.4%	78.5	66.1%	75.8%	
O=c1c2cccc(F)c2sc2c(NCCCNCCO)nc3ccccc3c12	49.9	58	44	45.3	15.4%	44.4%	26.9	48.5%	-44.4% (active)	
CCCCCCCCCCCCCCCCCCOc1ccccc1CCCOP(=O)(O)OCC[N+](C)(C)C	93.5	92.3	113	59.3	33.4%	67.9%	54.8	85.1%	31.6%	
Cc1cc2nc3cc(C)c(N)cc3[n+](-c3ccccc3)c2cc1N	39.8	71.2	93.8	52.7	41.5%	38.4%	75.1	58.6%	61.1%	
COc1ccc(-c2nn(C(=O)c3cc(OC)c(OC)c(OC)c3)c3cc(N)ccc23)cc1	34.1	28.9	53.4	30.1	50.1%	-12.6% (active)	18.1	6.94% (active)	-60.3% (active)	
C/C(=N/NC(N)=S)c1sc(Nc2cccc(Cl)c2)nc1C	89.4	92	77.9	102	62.6%	42.6%	92.5	84.3%	84.9%	
OC(COc1ccccc1)CN1CCN(c2ccc(Cl)cc2)CC1 (stereo not drawn)		95.3	115	123	80.5%	98.3%	87.1	102%	99.3%	105
Brc1c[n+](Cc2ccc3ccccc3c2)cn1Cc1ccc2ccccc2c1		34.4	73.8	48	-24% (active)	13.3%	70	44.3%	-49.6% (active)	20.1
